Data taken from ChEMBL document CHEMBL1157539, “Thousands of chemical starting points for antimalarial lead identification” (Nature, 2010).
Several values for one entry are separate records, joined by “and”; a condition that tells them apart may be missing. Identical values can stand only once.

Tests used:
[1] = test system: Plasmodium falciparum; assay: GSK_TCMDC: Inhibition of Plasmodium falciparum 3D7 in whole red blood cells, using parasite LDH activity as an index of growth. Test compounds present at 2uM; type: functional
[2] = test system: Plasmodium falciparum; assay: GSK_TCMDC: Inhibition of Plasmodium falciparum Dd2 in whole red blood cells, using parasite LDH activity as an index of growth. Test compounds present at 2uM; type: functional

| SMILES | Inhibition [1] | Inhibition [2] |
| --- | --- | --- |
| Cc1ccc(Cn2ccc3c4c(N)nc(N)nc4ccc32)cc1 | 99% |  |
| CCN(CC)CCCC(C)Nc1c2ccc(Cl)cc2nc2ccc(OC)cc12.Cl.O (stereo unspecified) | 100% | 100% |
| Cc1nc(C)c(-c2ccc(Oc3cccc(OC(F)(F)F)c3)cc2)c(O)c1Br | 100% | 96% |
| Nc1nc(N)c2c(ccc3c2ccn3Cc2ccc3c(c2)OCO3)n1 | 100% | 95% |
| CCc1cc(COc2ccc(CNCCC(C)C)cc2I)c(OCc2ccccc2)c(COc2ccc(CNCCC(C)C)cc2I)c1.Cl | 89% | 15% |
| Cc1nc(C)c(-c2ccc(Oc3ccc(Cl)c(Cl)c3)cc2)c(O)c1Cl | 100% | 97% |
| CCc1nc(N)nc(N)c1-c1ccc2c(c1)CCCC2 | 95% | 0% |
| Cn1c(N)cc(-c2cccc(I)c2)c2c(=O)nc(N)nc1-2 | 89% | 75% |
| COc1cc(Cc2cnc(N)nc2N)cc(OCCCCNS(=O)(=O)C(F)(F)F)c1OC | 84% | 0% |
| CCCCC#Cc1cnc2nc(N)[nH]c(=O)c2n1 | 89% | 2% |
| CCN(CC)CCNc1cc(C)nc(NC(=N)Nc2ccc(Cl)cc2)n1.Cl | 100% | 0% |
| CCOC(=O)N1CCN(CCCCCNc2cc(C)nc(NC(=N)Nc3ccc(Cl)cc3)n2)CC1.Cl | 100% | 0% |
| CN(Cc1cnc2nc(N)nc(N)c2n1)c1ccc(C(=O)N[C@H](CCC(=O)OC(C)(C)C)C(=O)N[C@@H](CCC(=O)OC(C)(C)C)C(=O)OC(C)(C)C)cc1 | 85% | 1% |
| CCN(CC)c1ccc2nc(N)nc(N)c2c1.Cl | 93% | 0% |
| CCOc1cc(Cc2cnc(N)nc2N)cc(Br)c1OC | 83% | 3% |
| COc1cc(Cc2cnc(N)nc2N)cc(OCCCCCCC(=O)O)c1OC | 90% | 2% |
| CC(=NNC(S)=NCCc1ccccn1)c1ccccn1 | 100% | 95% |
| COc1cc(Cc2cnc(N)nc2N)cc(OCCCC#N)c1OC | 86% | 0% |
| Cc1[nH]c(C)c(-c2ccc(Oc3ccc(F)cc3)cc2)c(=O)c1Br | 100% | 98% |
| CCN(CC)CCCC(C)Nc1ccnc2cc(C#N)ccc12 (stereo unspecified) | 100% | 80% |

| SMILES | Inhibition [1] | Inhibition [2] |
| --- | --- | --- |
| Cc1ccccc1Cn1ccc2c3c(N)nc(N)nc3ccc21 | 100% |  |
| Cc1cc2c3c(N)nc(N)nc3ccc2n1C | 95% | 0% |
| Cc1cc(=O)c(-c2ccc(Oc3ccc(OC(F)(F)F)cc3)cc2)c(C)[nH]1 | 93% | 61% |
| CCCOc1ccc(CNCCCCCCNCc2ccc(OCCC)c3ccccc23)c2ccccc12.CS(=O)(=O)O | 100% | 96% |
| COc1ccc(Cc2c(Cl)nc3nc(N)nc(N)c3c2C)cc1 | 94% | 3% |
| CCOc1ccc(CNCCCCCCNCc2ccc(OCC)c3ccccc23)c2ccccc12.CS(=O)(=O)O | 100% | 75% |
| Cc1nc(C)c(-c2ccc(Cl)cc2)c(O)c1I | 93% | 96% |
| Cc1ccccc1OCCCc1c(C)nc(N)nc1N | 97% | 1% |
| CCc1cc2c3c(N)nc(N)nc3ccc2n1C(C)(C)C | 99% |  |
| CC(C)CNc1nc(N)nc2ccc3c(ccn3CC(C)C)c12 | 99% | 51% |
| Cc1c(C(C)(C)C)ccc2nc(N)nc(N)c12 | 89% | 0% |
| Cl.c1ccc(CN2CCN(CCCCNc3c4ccccc4nc4ccccc34)CC2)cc1 | 100% | 100% |
| Nc1nc(N)c(-c2ccccc2)c(=O)[nH]1 | 83% | 0% |
| CCNC(=O)CCc1cccc(Br)c1 | 89% | 54% |
| C=CCn1ccc2c3c(N)nc(N)nc3ccc21 | 89% | 91% |
| O=C(Nc1cccc(-c2cccc(-c3nc4ccccc4[nH]3)c2)c1)NC1CC1c1ccccc1 (stereo unspecified) | 90% and 87% | 22% and 27% |
| COc1ccc(Cc2cnc3nc(N)nc(N)c3c2C)cc1OC.O=S(=O)(O)CCO | 93% | 97% |
| Cc1cccc(Cn2ccc3c(N)nc(N)nc32)c1 | 82% |  |
| Cc1c(Cc2ccc(C(C)C)cc2)cnc2nc(N)nc(N)c12 | 97% | 0% |
| COc1cc(CCNC(=O)Cc2ccc3ccccc3c2)ccc1OCc1ccccc1 | 93% | 61% |
